# The supplement of paper PMC6411743
# ± gives the standard deviation of the averaged measurements. The full data set covers some 6,500 targets. This sample favours those with the largest changes.
# Key:
# Test in all cases: NP40-soluble protein abundance relative to vehicle (solubility fold change) (ratio); higher = more soluble protein in presence of ATP
# SPAG7 = molecular target: T1, SPAG7 (UniProt O75391)
# T1 sequence (whole entry): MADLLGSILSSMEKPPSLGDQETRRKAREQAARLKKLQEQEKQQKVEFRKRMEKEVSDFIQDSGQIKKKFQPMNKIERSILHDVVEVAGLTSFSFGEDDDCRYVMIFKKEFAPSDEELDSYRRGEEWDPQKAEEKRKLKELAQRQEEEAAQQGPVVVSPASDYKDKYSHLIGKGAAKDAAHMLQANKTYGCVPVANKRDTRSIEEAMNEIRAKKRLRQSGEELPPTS
# In short: (§1)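 Values are fold changes against the detergent-processed vehicle, based on vsn-normalised intensities. Jurkat crude lysate was treated at eight concentrations from 0.1 to 10 mM (10 min at room temperature, then 3 min at 37 °C), solubilised with 0.8% NP40 and benzonase, ultracentrifuged and analysed by TMT-labelled LC-MS/MS over three independent experiments.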
# [1] = molecular target: T2, UniProt O95294|O95294-2|O95294-3|O95294-4
# T2 sequence (whole entry): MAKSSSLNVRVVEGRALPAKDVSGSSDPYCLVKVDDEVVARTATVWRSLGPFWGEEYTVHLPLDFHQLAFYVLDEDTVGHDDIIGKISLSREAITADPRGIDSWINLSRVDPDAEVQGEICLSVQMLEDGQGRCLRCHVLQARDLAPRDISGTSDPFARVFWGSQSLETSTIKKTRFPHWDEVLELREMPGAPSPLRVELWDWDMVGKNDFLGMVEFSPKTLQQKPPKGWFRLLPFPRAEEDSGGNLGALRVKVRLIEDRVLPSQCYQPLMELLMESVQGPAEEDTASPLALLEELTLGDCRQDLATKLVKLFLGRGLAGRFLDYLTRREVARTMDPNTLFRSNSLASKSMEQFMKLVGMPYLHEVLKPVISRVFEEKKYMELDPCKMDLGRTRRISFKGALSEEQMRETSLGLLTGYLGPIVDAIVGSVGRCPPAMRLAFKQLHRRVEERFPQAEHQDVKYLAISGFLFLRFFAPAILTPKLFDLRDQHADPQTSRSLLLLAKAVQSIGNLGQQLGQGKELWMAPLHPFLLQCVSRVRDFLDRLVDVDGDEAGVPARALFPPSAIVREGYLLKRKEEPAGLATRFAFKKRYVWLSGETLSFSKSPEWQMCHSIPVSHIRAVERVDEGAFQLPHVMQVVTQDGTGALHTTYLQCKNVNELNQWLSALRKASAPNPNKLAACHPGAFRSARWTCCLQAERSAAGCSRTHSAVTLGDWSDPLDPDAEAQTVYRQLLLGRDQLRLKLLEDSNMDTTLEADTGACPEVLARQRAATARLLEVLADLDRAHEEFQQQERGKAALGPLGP
# In short: as §1
# [2] = molecular target: T3, UniProt O95379-3|O95379-4
# T3 sequence (whole entry): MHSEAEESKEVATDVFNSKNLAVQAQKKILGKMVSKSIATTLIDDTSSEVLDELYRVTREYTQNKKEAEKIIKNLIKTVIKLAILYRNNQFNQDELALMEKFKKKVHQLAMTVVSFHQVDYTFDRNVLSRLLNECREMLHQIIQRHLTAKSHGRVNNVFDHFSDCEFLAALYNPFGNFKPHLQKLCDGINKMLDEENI
# In short: as §1
# [3] = molecular target: T4, UniProt O95983|O95983-2|K7EIE8
# T4 sequence (whole entry): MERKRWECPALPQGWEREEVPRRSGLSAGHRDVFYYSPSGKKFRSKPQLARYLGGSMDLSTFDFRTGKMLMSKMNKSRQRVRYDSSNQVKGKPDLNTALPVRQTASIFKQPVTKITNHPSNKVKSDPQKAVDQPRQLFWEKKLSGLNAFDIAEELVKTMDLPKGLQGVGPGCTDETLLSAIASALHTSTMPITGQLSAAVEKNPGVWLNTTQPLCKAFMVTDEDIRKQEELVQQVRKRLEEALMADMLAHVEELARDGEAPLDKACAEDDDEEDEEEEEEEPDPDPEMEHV
# In short: as §1
smiles,measurement,setting,value
Nc1ncnc2c1ncn2[C@@H]1O[C@H](COP(=O)(O)OP(=O)(O)OP(=O)(O)O)[C@@H](O)[C@H]1O [adenosine triphosphate],NP40-soluble protein abundance,SPAG7; concentration: 2mM,0.964 ± 0.047
same,NP40-soluble protein abundance,SPAG7; concentration: 4mM,0.964 ± 0.04
same,NP40-soluble protein abundance,SPAG7; concentration: 6mM,0.969 ± 0.046
same,NP40-soluble protein abundance,SPAG7; concentration: 8mM,0.9594 ± 0.0036
same,NP40-soluble protein abundance,SPAG7; concentration: 10mM,0.903 ± 0.058
same,NP40-soluble protein abundance,[1]; concentration: 1mM,0.95 ± 0.03
same,NP40-soluble protein abundance,[1]; concentration: 2mM,0.96 ± 0.069
same,NP40-soluble protein abundance,[1]; concentration: 4mM,1.01 ± 0.058
same,NP40-soluble protein abundance,[1]; concentration: 6mM,0.994 ± 0.11
same,NP40-soluble protein abundance,[1]; concentration: 8mM,0.962 ± 0.13
same,NP40-soluble protein abundance,[1]; concentration: 10mM,0.965 ± 0.15
same,NP40-soluble protein abundance,[2]; concentration: 1mM,0.855 ± 0.036
same,NP40-soluble protein abundance,[2]; concentration: 2mM,0.93 ± 0.019
same,NP40-soluble protein abundance,[2]; concentration: 4mM,0.885 ± 0.032
same,NP40-soluble protein abundance,[2]; concentration: 6mM,0.9504 ± 0.0062
same,NP40-soluble protein abundance,[2]; concentration: 8mM,0.932 ± 0.035
same,NP40-soluble protein abundance,[2]; concentration: 10mM,0.85 ± 0.1
same,NP40-soluble protein abundance,[3]; concentration: 1mM,1.03 ± 0.12
same,NP40-soluble protein abundance,[3]; concentration: 2mM,0.983 ± 0.078
same,NP40-soluble protein abundance,[3]; concentration: 4mM,0.98 ± 0.035
